The nature of assay [1]: small molecules captured by biotinylated probe aFSTL3 – biochemical, small-molecule microarray, fluorescence 635/667, stem cell growth factor project, primary screen (AID 1064).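 Also: measures binding of the biotinylated anti-FSTL3 antibody to printed compounds.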 To be noted: higher = more signal.
The nature of assay [2]: binders from COS7 lysate, DM2A8 probe, primary screen, torsin A project, cell lysate, small-molecule microarray, fluorescence 635/667 (AID 1065). To be noted: higher = more signal, COS7 lysate expressing mutant human TOR1A.
Assay [3] is described as follows: small molecules captured by biotinylated probe aFGF2 – biochemical, small-molecule microarray, fluorescence 635/667, stem cell growth factor project, primary screen (AID 1067).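 Also: measures binding of biotinylated aFGF2 protein to printed compounds on slides; z-score merges feature fluorescence and signal-to-noise across triplicate slides.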 To be noted: higher = more signal.
Assay [4] is described as follows: small molecules captured by biotinylated probe aFGF10 – biochemical, small-molecule microarray, fluorescence 635/667, stem cell growth factor project, primary screen (AID 1071).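 Also: score merges 667 nm spot intensity and signal to noise from triplicate slides.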 To be noted: higher = more signal.
Assay [5] deals with Neurogenic locus notch homolog protein 2 (Homo sapiens) (UniProt Q04721). The assay is described as follows: small molecules binding Notch2 protein – biochemical, small-molecule microarray, 635 nm fluorescence, stem cell growth factors, primary screen (AID 1073). To be noted: higher = more signal.
Assay [6] has as its target Pro-neuregulin-1, membrane-bound isoform (Homo sapiens) (UniProt Q02297). The assay is described as follows: small molecules binding neuregulin-1 protein – biochemical, small-molecule microarray, fluorescence 635/667, psychiatric disease protein project, primary screen (AID 1075).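 Also: score combines 667 nm spot fluorescence with signal to noise.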 To be noted: NRG1 binding, 635 nm fluorescence, higher = more signal.
In assay [7] the test system is Neuregulin-1 EGF-like domain. In words: small molecules binding NRG1 EGF domain – biochemical, small-molecule microarray, 635 nm fluorescence, primary screen (AID 1081).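 Also: binding of the protein to compounds printed on small-molecule microarray slides.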 To be noted: higher = more signal.
The nature of assay [8]: FRG1 expression reporter modulators in myotubes – cell-based, C2C12 myotubes, firefly/Renilla luciferase, luminescence, FRG1 inhibition for FSHD, primary screen (AID 1084). To be noted: FRG1 promoter luciferase, higher = more signal, called active from +8 up or from −8 down.
Assay [9] can be described thus: small molecules captured by biotinylated probe aFST – biochemical, small-molecule microarray, fluorescence 635/667, stem cell growth factor project, primary screen (AID 1086).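 Also: score merges 667 nm fluorescence with signal-to-noise of each printed compound spot.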 To be noted: higher = more signal.
Assay [10] can be described thus: binders of probe aHhip on microarray, primary screen, stem cell growth factor project, biochemical, small-molecule microarray, fluorescence 635/667 (AID 1087).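 Also: score merges spot fluorescence at 667nm with spot signal to noise ratio.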 To be noted: higher = more signal.
Assay [11] deals with PRMT1 (protein arginine N-methyltransferase 1). In words: small molecules binding arginine methyltransferase PRMT1 – biochemical, small-molecule microarray, 635 nm fluorescence, primary screen (AID 1088).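 Also: binding of Prmt1 protein to compounds spotted on small-molecule microarray slides.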 To be noted: higher = more signal.
Assay [12] in a line: growth effects on S. cerevisiae YJM789 – YJM789 clinical isolate, OD600, 24 h, basal, primary screen (AID 1089).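 Also: growth of clinical yeast isolate S. cerevisiae YJM 789 seeded 1000 cells per well; test concentration not given here.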 To be noted: higher = more signal, called active from +8 up or from −8 down.
The nature of assay [13]: S. pombe growth modifiers, basal conditions – strain 972, OD600, 24 h, no modulator, primary screen (AID 1090).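 Also: basal condition with compound alone and no growth modifier present; test concentration not given here.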 To be noted: S. pombe 972 growth, higher = more signal, called active from +8 up or from −8 down.
A short description of assay [14]: budding yeast growth modifiers under rapamycin – strain BY4716, OD600, 96 h, primary screen (AID 1091). Also: test concentration not given here. To be noted: S. cerevisiae BY4716 + rapamycin, higher = more signal, called active from +8 up or from −8 down.
Assay [15] addresses Torsin-1A-interacting protein 2 (Homo sapiens) (UniProt Q8NFQ8). In words: small molecules binding lysate-expressed LULL1 – cell lysate, human LULL1 lysate, 635/667 nm fluorescence, primary screen (AID 1092).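 Also: probe is lysate of COS7 cells overexpressing human LULL1; score merges per-feature 667 nm fluorescence with signal-to-noise.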 To be noted: small-molecule microarray, hLULL1 lysate binding, 635 nm fluorescence; higher = more signal.
Assay [16] is described as follows: optical density change of DRC41 E. coli – strain DRC41, OD650, 24 h, E. coli filamentation project, primary screen (AID 1093).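 Also: MC1000 strain lacking acrAB efflux and sulA so SOS filamentation is blocked; test concentration not given here.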 To be noted: E. coli DRC41 growth, higher = more signal, called active from +8 up or from −8 down.
The nature of assay [17]: probe aLefty2 binding to arrayed compounds – biochemical, biotinylated probe, 635/667 nm fluorescence, primary screen (AID 1094).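 Also: score merges spot fluorescence near 667 nm with spot signal-to-noise ratio.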 To be noted: small-molecule microarray, higher = more signal.
For assay [18], the system named is Noggin (protein binding on small-molecule microarray). The assay is described as follows: small molecules binding Noggin protein – biochemical, 635/667 nm fluorescence, primary screen (AID 1095).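 Also: score merges 667 nm feature fluorescence with signal to noise over triplicate slides.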 To be noted: 635 nm fluorescence, higher = more signal.
Assay [19] concerns the target Neurogenic locus notch homolog protein 3 (Homo sapiens) (UniProt Q9UM47). In words: small molecules binding NOTCH3 protein – biochemical, 635/667 nm fluorescence, primary screen (AID 1096). To be noted: small-molecule microarray, 635 nm fluorescence, higher = more signal.
Assay [20] is described as follows: probe aEGFR binding to arrayed compounds – biochemical, biotinylated probe, 635/667 nm fluorescence, primary screen (AID 1097).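 Also: probe is a biotinylated anti-EGFR antibody binding compounds printed on slides; score combines fluorescence near 667 nm and signal to noise of each spot.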 To be noted: small-molecule microarray, higher = more signal.

The source made the active and inactive calls.

Chain of Pro-neuregulin-1, membrane-bound isoform (Homo sapiens) (Q02297 whole entry, looked up, the tested form may be a part, canonical isoform): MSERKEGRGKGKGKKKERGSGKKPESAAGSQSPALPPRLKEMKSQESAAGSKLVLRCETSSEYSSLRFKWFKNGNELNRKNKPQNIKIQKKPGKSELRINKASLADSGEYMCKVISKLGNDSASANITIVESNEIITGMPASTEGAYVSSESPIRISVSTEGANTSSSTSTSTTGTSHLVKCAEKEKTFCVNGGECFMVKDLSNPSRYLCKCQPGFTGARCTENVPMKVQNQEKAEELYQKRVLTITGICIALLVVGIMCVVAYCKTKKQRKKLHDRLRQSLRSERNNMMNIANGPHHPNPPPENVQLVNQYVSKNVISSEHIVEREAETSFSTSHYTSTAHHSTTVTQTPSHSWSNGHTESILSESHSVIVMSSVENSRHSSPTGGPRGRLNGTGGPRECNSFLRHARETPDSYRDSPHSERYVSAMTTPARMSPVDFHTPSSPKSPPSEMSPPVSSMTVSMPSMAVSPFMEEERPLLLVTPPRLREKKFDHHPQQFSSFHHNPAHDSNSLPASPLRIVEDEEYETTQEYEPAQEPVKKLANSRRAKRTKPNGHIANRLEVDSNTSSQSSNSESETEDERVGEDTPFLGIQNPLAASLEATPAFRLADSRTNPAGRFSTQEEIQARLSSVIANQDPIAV
Chain of Neurogenic locus notch homolog protein 2 (Homo sapiens) (Q04721 whole entry, looked up, canonical isoform): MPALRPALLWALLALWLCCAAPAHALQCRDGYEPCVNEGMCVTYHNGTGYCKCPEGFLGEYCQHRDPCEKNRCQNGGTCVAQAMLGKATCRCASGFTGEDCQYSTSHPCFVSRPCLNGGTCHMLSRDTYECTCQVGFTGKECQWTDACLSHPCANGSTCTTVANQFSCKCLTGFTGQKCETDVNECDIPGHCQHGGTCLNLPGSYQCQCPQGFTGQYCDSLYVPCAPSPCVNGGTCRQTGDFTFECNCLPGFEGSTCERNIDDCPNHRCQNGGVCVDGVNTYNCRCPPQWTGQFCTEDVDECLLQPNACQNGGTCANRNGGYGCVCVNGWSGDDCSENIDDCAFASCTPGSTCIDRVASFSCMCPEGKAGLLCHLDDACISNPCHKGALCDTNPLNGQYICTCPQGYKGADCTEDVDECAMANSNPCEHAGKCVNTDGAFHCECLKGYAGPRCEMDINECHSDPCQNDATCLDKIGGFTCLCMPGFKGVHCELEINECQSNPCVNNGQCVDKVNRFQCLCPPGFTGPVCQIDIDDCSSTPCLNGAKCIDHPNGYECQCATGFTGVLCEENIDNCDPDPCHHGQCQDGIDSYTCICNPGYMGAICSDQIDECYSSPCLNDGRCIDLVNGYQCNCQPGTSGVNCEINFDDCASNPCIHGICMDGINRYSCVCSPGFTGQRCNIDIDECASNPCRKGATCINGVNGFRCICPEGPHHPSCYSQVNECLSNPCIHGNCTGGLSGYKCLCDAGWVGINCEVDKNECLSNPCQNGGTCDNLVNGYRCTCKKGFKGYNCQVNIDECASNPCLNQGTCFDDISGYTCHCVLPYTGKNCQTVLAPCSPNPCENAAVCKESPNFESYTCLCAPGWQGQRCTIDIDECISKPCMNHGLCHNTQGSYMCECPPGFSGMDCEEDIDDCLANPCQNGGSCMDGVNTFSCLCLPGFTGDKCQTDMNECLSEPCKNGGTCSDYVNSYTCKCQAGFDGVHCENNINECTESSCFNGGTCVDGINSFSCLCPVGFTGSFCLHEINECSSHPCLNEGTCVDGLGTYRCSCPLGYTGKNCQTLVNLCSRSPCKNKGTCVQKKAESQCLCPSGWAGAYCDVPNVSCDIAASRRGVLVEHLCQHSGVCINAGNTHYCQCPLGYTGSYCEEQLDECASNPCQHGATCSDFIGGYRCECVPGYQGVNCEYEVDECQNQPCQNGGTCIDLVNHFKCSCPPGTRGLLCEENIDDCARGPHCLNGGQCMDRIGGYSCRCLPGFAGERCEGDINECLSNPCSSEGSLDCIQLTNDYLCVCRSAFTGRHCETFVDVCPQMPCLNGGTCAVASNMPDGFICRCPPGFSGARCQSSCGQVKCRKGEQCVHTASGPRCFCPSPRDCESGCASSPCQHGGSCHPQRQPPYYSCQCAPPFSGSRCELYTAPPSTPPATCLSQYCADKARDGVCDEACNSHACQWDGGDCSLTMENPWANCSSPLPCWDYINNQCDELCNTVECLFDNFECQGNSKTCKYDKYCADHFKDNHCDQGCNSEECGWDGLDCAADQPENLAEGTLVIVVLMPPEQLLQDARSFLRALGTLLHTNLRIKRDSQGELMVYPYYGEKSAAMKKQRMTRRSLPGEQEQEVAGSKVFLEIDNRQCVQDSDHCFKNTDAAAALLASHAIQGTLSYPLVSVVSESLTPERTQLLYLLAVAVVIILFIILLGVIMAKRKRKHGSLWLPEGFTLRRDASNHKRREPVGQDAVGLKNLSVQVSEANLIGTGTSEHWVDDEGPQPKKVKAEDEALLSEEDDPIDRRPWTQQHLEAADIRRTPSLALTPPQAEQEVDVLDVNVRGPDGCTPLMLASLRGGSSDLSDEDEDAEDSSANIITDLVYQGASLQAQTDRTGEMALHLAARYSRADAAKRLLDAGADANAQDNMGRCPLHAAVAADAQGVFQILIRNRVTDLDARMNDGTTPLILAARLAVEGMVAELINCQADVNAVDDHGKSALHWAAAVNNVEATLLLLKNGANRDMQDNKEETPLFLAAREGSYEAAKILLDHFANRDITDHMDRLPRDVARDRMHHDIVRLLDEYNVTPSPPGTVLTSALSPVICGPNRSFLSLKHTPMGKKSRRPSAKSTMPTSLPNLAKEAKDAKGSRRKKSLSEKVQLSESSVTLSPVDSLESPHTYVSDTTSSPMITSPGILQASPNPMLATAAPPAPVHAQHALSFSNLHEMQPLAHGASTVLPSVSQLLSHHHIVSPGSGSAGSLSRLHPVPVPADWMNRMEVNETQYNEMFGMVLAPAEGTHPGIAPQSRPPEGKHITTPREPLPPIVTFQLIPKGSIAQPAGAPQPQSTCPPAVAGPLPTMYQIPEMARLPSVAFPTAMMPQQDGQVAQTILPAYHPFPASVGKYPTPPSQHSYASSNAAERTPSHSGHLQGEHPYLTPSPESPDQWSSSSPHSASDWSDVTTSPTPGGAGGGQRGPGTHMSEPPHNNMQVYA
Chain of Torsin-1A-interacting protein 2 (Homo sapiens) (Q8NFQ8 whole entry, looked up): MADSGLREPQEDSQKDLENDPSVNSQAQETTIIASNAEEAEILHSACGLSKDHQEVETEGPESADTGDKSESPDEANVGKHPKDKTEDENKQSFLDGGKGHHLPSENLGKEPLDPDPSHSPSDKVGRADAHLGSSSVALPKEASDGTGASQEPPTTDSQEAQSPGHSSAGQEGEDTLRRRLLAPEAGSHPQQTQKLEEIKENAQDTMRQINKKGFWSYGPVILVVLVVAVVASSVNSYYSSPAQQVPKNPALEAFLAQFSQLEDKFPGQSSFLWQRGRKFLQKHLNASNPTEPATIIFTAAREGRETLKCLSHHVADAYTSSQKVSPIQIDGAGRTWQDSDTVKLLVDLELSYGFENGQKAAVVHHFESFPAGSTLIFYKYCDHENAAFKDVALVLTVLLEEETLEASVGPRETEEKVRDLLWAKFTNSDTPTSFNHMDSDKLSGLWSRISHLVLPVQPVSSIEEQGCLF

Take `CCCCC(=C=CC[C@@H](O)c1ccc(OCCO)cc1)C[C@@H](O)c1ccccn1`: the composite z-score is -0.0136 in assay [1]; 1.23 in [2]; -0.0473 in assay [3]; 0.314 in assay [4]; 0.0751 in [5]; 0.0517 in [6]. The composite z-score in [7] was 1.15; in [9], 0.111; in assay [10], 0.16; in assay [11] it was 1.02; in assay [15], 1.18; in assay [17] it was -0.0825. The composite z-score was 0.888 in assay [18], 0.409 in [19] and -0.0787 in assay [20]. Further, the z-score in [8] was -0.838 (inactive); in [12], -0.374 (inactive); in [13], -1.07 (inactive); in [14], -0.689 (inactive); in assay [16], 0.774 (inactive).
Take `C=CCC(OC(C)=O)[C@@H]1[C@@H](N(Cc2ccc(-c3ccccc3)cc2)C(=O)c2ccc(-c3ccccc3)cc2)c2cc(OCCCO)ccc2N1C(=O)c1ccc2ccccc2n1` (stereo not given in full): the composite z-score in [1] is 0.0997; in [2], 0.185; in [3], -0.0945; in [4] it was 0.0767; in [5] it was -0.332; in [6], 0.211. In addition, the composite z-score in [7] was -0.359; in assay [9] it was 0.212; in [10] it was 0.347; in [11] it was 0.474; in assay [15], 0.183; in assay [17] it was 0.121. Moreover, the composite z-score in assay [18] was 0.408; in assay [19], 0.361; in assay [20], -0.0494. Also, the z-score in [8] was -0.0161 (inactive); in assay [12], -0.755 (inactive); in assay [13], -0.638 (inactive); in assay [14], -0.0474 (inactive); in assay [16] it was 0.853 (inactive).
For `NC(=O)NCC#Cc1ccc2c(c1)[C@]1(C(=O)N2)[C@H](C(=O)N2CCCCCCC2)[C@H]2C(=O)O[C@H](c3ccccc3)[C@H](c3ccccc3)N2[C@@H]1c1ccc(O)cc1`, the composite z-score in [1] is 3.57; in assay [2], 0.346; in [3], 0.688; in assay [4] it was 0.8; in assay [5], 0.879; in [6], 0.94. The composite z-score in assay [7] turned out to be 0.947; in assay [9] it was 2.99; in assay [10] it was 2.75; in assay [11], 1.55; in [15] it was 2.56; in assay [17], 1.65. The composite z-score in assay [18] worked out at 1.85; in assay [19] it was 1.15; in [20], 0.944. Further, the z-score in [8] is 0.805 (inactive); in [12], 0.463 (inactive); in assay [13], 1.06 (inactive); in assay [14], 1.47 (inactive); in assay [16] it was -0.284 (inactive).
`C=C(/C(=C/C[C@H](OC(=O)c1ccncc1)c1ccccc1OCCO)c1cc(C(=O)OC)ccc1OC)C(C)C`: the composite z-score is -0.0165 in assay [1]; 0.229 in assay [2]; -0.01 in assay [3]; 0.605 in assay [4]; 0.267 in [5]; 1.1 in assay [6]. The composite z-score in [7] is 1.28; in assay [9], 0.265; in [10] it was -0.249; in assay [11] it was 1.43; in assay [15] it was 2.74; in assay [17], -0.159. The composite z-score in assay [18] was 0.691; in [19] it was 1.13; in [20] it was -0.112. Further, the z-score in assay [8] is -1 (inactive); in assay [12], 0.363 (inactive); in assay [13], 0.115 (inactive); in assay [14] it was 2.11 (inactive); in assay [16] it was 0.329 (inactive).
Turning to `C#CCN([C@H](/C=C/C1CC1)[C@@H](O)Cc1ccccc1)[C@@H](Cc1ccccc1)C(=O)OC`, the composite z-score in assay [1] is 0.262; in assay [2] it was -0.134; in assay [3], -0.121; in assay [4] it was -0.363; in assay [5], -0.807; in [6] it was -0.458. Besides, the composite z-score in assay [7] was -0.706; in assay [9], -0.0804; in [10], -0.123; in [11] it was 0.447; in assay [15], 0.126; in [17] it was -0.128. In addition, the composite z-score in [18] is 0.237; in assay [19], 0.606; in [20], -0.198. The z-score was -1.67 (inactive) in assay [8]; -0.345 (inactive) in assay [12]; -0.825 (inactive) in assay [13]; 0.316 (inactive) in assay [14]; 0.598 (inactive) in assay [16].

The values are drawn from PubChem BioAssay.
